Data on 98 molecules can be found in PubChem BioAssay AID920 (The Scripps Research Institute Molecular Screening Center, 2007).

Screen size: about 200,000 compounds; about 700 (0.35%) were called active. The sample holds actives, similar compounds and a random draw of the others, so the mix is not that of the screen. Values without a mark were called inactive.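 How the source made its calls: active means inhibition above a set limit, the mean inhibition across all tested compounds plus 3 SD (cut at about 34% in these data); inactive means the rest.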

A short description of the assay: STAT1 signaling inhibitors, primary screen, cell-based, HTS, luciferase reporter (AID 920).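 Further: 0% = IFN-gamma with DMSO and 100% = IFN-gamma with 300 µM nifuroxazide.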 As to conditions: NIH 3T3 STAT1-luciferase reporter, IFN-gamma, luminescence; at 5.5 µM; stronger effect = higher value. (In a reporter assay the amount or activity of a reporter protein is the signal.)
By inhibition is commonly meant the drop in the measured response relative to a control, in per cent. Regarding `Cc1ncoc1C(=O)NCCC(c1ccccc1)c1ccccc1`, the inhibition is -1.04%.
In the case of `Cc1noc(C)c1CCC(=O)O`, the inhibition is 3.78%.
For `CCNC(=S)NNC(=O)c1ccc2ncccc2c1` the value was -9.62%.
Then `Cc1cc(C(=O)Cn2cnc3cc([N+](=O)[O-])ccc3c2=O)c(C)n1CC1CCCO1` (stereo not drawn), with -2.94%; and `Brc1ccc2nc(N3CCCC3)sc2c1`, with -39.3%; and `c1c2c(cc3sc(N4CCCCC4)nc13)OCCO2`, with 47.8% (active).
Then `CCC(=O)Nc1ccccc1N1CCN(S(C)(=O)=O)CC1`, with 2.52%; and `CCOc1cc(NC(=O)c2ccccn2)c(OCC)cc1NC(=O)c1ccc(OC)cc1`, with 3.8%.
Consider `COc1ccc(C2CC(c3cccs3)=NN2c2ccc(F)cc2)cc1OC` (stereo not drawn), for which the inhibition is -5.19%.
For `CCOc1ncccc1C(=O)OCc1cn2cc(Cl)ccc2n1` the value was -9.01%; for `COc1ccc(CCNC(=O)COC(=O)/C=C/c2cccs2)cc1OC`, 9.78%.
Then `COc1ccc(CCC(=O)OCC(=O)Nc2ccc(C)c(S(=O)(=O)N(C)C)c2)cc1`, with 1.53%; and `Clc1cccc(-c2nc(NCC3CCCO3)c3ccccc3n2)c1` (stereo not drawn), with -0.29%.
For the molecule `O=C(COc1ccccc1)Nc1ccc(N2CCN(C(=O)c3cccs3)CC2)cc1`, the inhibition was -5.48%.
Then `CCCCOC(=O)CCCc1ccc([N+](=O)[O-])cc1[N+](=O)[O-]`, with 6.62%; and `Nc1ncc(-c2cc3ccccc3oc2=O)s1`, with -72.7%; and `COc1cc(SC)ccc1C(=O)Nc1nc(C)cs1`, with 93.3% (active).
`O=c1c2ccccc2nc2n1C1(CCCCC1)Cc1ccccc1-2`: the inhibition is -5.21%.
For `O=C(CC(=O)Nc1ccc(Cl)c(Cl)c1)N/N=C/c1ccc(O)cc1` the value was 6.41%.
For `NC(=O)C1CCN(Cc2nc3c(Br)cc(Br)cc3c(=O)[nH]2)CC1`, the inhibition is 3.52%.
Then `CC(=O)c1c(C)[nH]c(C(=O)OCC(=O)Nc2sc3c(c2C#N)CCCC3)c1C`, with -6.37%.
For `Clc1ccc2nc(CSc3ccccc3)cn2c1` the value was 35.4% (active).
For `Cc1cccc(N2CCN(c3ccc(NC(=O)/C=C\C(=O)O)cc3)CC2)c1` the value was 1.29%; for `Cc1ccc(C(C)(C)C)c(OCCCCN2CCCC2)c1`, 9.92%.
Turning to `CCC1CCCCN1CCCNC(=O)c1cc2c(Cl)nc3ccccc3c2s1` (stereo not drawn), the inhibition is -24.2%.
Then `Cc1cc(C)nc(Nc2ncn[nH]2)n1`, with -2.94%; and `c1ccc(C2CNCc3c2ccc2ccccc32)cc1` (stereo not drawn), with 14.8%; and `CCc1cc2c(SCC(=O)Nc3ncc(Cl)c(C)c3Cl)ncnc2s1`, with -4.22%.
For `Cc1ccc2[nH]cc(CCCN3C(=O)c4ccccc4C3=O)c2c1`, the inhibition is 0.21%.
Then `CCCCOc1ccc(C(=O)NCC(=O)OCC(=O)N2CCN(S(=O)(=O)c3ccc(C)cc3C)CC2)cc1`, with -1.91%; and `CN(CC(=O)Nc1cccc(F)c1)CC(=O)Nc1cccc([N+](=O)[O-])c1`, with 9.08%.
For `Oc1ccc(-c2nncn2-c2ccccc2)cc1` the value was -0.73%; for `OCCC1CN(Cc2cccc(O)c2)CCN1CCc1ccccc1` (stereo not drawn), 8.18%.
For `Cc1ccsc1C(=O)OCC(=O)c1cc2ccccc2o1` the value was -6.53%; for `CCC(C)NC(=O)c1c(N)n(/N=C/c2cccs2)c2nc3ccccc3nc12` (stereo not drawn), 39.4% (active).
As to `CC(C)Cn1c(N)c(C(=O)NCc2cccs2)c2nc3ccccc3nc21`, the inhibition is -2.91%.
Then `Cc1cc([N+](=O)[O-])nn1Cc1ccc(F)cc1`, with 6.91%.
Then `CCn1c(CSc2nc(C)cc(C)n2)nnc1SCC(N)=O`, with -4.79%; and `Brc1ccc(-c2csc(N/N=C/c3ccc4c(c3)OCO4)n2)cc1`, with -12.1%; and `Cc1nc2ccccc2c(C)c1C(=O)c1ccc(F)cc1`, with 15.9%.
Then `Cn1c(-c2ccco2)nc2cc3ccccc3cc21`, with 36.6% (active).
In the case of `O=c1cc(CSc2ccc(Cl)cc2)nc(N2CCOCC2)[nH]1`, the inhibition was 2.61%.
Then `Cc1cc(O)c(NC(=O)c2ccc(C)c([N+](=O)[O-])c2)cc1C`, with -3.86%; and `COc1ccc(C(=O)Nc2ccccc2C(=O)N/N=C/c2ccc(O)c(OC)c2)cc1`, with 99.9% (active); and `Cc1ccc(C(=O)Cn2cccn2)cc1`, with -6.86%.
Then `CCOC(=O)N1CCN(C(=O)C2CCN(Cc3ccc(OC)cc3OC)CC2)CC1`, with 5.92%; and `Cn1cc([N+](=O)[O-])c(C(=O)Nc2cnn(Cc3ccc(F)cc3)c2)n1`, with 20.5%; and `O=C1c2ccccc2NC(c2ccccn2)N1NS(=O)(=O)c1ccccc1` (stereo not drawn), with -5.92%.
Then `CC1c2nc3ccccc3n2C(CC(=O)NCCCN2CCOCC2)C(=O)N1Cc1ccccc1` (stereo not drawn), with 6.33%.
For `Cc1ccc(C(C[N+](=O)[O-])c2c(C)cc3ccccn23)cc1` (stereo not drawn), the inhibition is 10.7%.
For `Cn1c(N)c(C(=O)COC(=O)/C=C/c2ccc(OC(F)F)cc2)c(=O)n(C)c1=O` the value was 5.58%.
For `O=C(CN1CCN(c2ccccn2)CC1)N1CCc2ccccc21` the value was -3.17%.
For `CC(CC(=O)O)CC(=O)NNC(=O)c1cccc(Br)c1` (stereo not drawn) the value was -8.27%; for `Cc1cc(N2CCN(Cc3ccc4c(c3)OCO4)CC2)n2ncnc2n1`, 6.31%.
As to `O=C(CCl)N(Cc1cccc([N+](=O)[O-])c1)c1cccc(Cl)c1`, the inhibition was 60.4% (active).
For the molecule `CCc1[nH]nc(C(=O)N2CCCC(CNS(=O)(=O)c3cccs3)C2)c1C` (stereo not drawn), the inhibition was 0.5%.
Then `COc1ccc(NC(=S)NCCN2CCC(C)CC2)cc1`, with 4.93%.
Then `Cc1ccc(-c2cn3cc([N+](=O)[O-])ccc3n2)cc1`, with -37.1%; and `C[C@@H]1C[C@@H]2O[C@H]2/C=C\C=C\C(=O)Cc2c(Cl)c(O)cc(O)c2C(=O)O1`, with 41.3% (active); and `COc1cc2c(cc1O)[C@H](Cc1ccc(Oc3cc(C[C@@H]4NCCc5cc(OC)c(O)cc54)ccc3O)cc1)NCC2`, with 5.62%.
Then `Fc1ccc2[nH]c3c(N4CCSCC4)ncnc3c2c1`, with 25.6%; and `Cn1cc([N+](=O)[O-])c(C(=O)Nc2ccc3c(c2)OCCO3)n1`, with 48.8% (active); and `Cc1ccc(C)c(-n2nnnc2SCC(=O)c2c(N)n(C)c(=O)n(C)c2=O)c1`, with -0.37%.
`COc1ccc(-c2nc(-c3ccccc3)no2)c(OC)c1`: the inhibition was 60.8% (active).
On to `CCOc1ccc(NC(=O)CSc2ncnc3c2sc2ccccc23)cc1`, for which the inhibition is 1.83%.
For `Cc1ccc(C2=Nc3c(ccc4ccccc34)C(c3ccncc3)=NN2)cc1` the value was 66.7% (active).
As to `O=C(Nc1cccc([N+](=O)[O-])c1)Nc1ccc(Cl)cn1`, the inhibition was -18.6%.
For `CCOC(=O)N1CCN(C(=O)C2CCN(c3ncnc4c3sc3cccc(F)c34)CC2)CC1` the value was 37.1% (active); for `CCc1nnc(NC(=O)CCCSc2nc3ccccc3[nH]2)s1`, 20.4%; for `Cc1noc(C)c1/C=N/Nc1ccc2ccccc2n1`, -64.7%.
Take `Cn1c(NC(=O)c2ccc3c(c2)OCO3)cc(=O)n(C)c1=O`: the inhibition is 0.99%.
Then `CCOC(=O)C(C)Sc1nc2ccccc2c(=O)n1CC1CCCCC1` (stereo not drawn), with 2.46%; and `COc1ccc(OCc2cccc(C(=O)N3CCCC3)c2)cc1`, with 17.5%; and `CCOC(=O)C1C(c2ccc(Cl)cc2)NC(=S)NC1(O)C(F)(F)F` (stereo not drawn), with 10.5%.
For `C=CCN(C(=O)c1cc(C)cc(C)c1)C1(C(=O)Nc2ccccc2)CCN(C(C)C)CC1` the value was -4.59%; for `Cc1ccc(-c2cn3cc(C)ccc3n2)cc1`, 94.3% (active).
Then `O=C(CSc1nc2ccc([N+](=O)[O-])cc2[nH]1)c1ccc(Cl)cc1`, with -9.84%; and `Cc1nnc(CN(C)Cc2cn[nH]c2-c2ccc(-c3ccccc3)cc2)o1`, with -18.1%; and `CCc1cc(CNC(=O)CC2C(=O)NCCN2CC2CCCCC2)on1` (stereo not drawn), with 6.89%.
Turning to `COc1ccc(C2c3c(C)nn(-c4ccccc4)c3NC(=O)N2c2ccccc2)cc1` (stereo not drawn), the inhibition is -3.45%.
Then `Cc1cc(C2=NNC(=Nc3ccc(S(=O)(=O)N4CCOCC4)cc3)SC2)c(C)n1CC1CCCO1` (stereo not drawn), with -1.28%.
For `COc1ccc([C@H]2[C@H](C(C)=O)N3N=Cc4ccccc4C3C23C(=O)OC(C)(C)OC3=O)cc1` (stereo partly drawn) the value was -13.7%; for `CCc1cc2c(N3CCN(c4nnc(CC)s4)CC3)ncnc2s1`, 51.2% (active); for `COc1ccc(-c2noc(-c3cccc(OC)c3OC)n2)cc1OC`, -49.2%.
Turning to `CCOc1ccc(OCc2cccc(C(=O)N(CC)CC)c2)cc1`, the inhibition was 61% (active).
For `COc1ccccc1CNC(=O)c1ccc(SC)cc1OC` the value was -9.83%.
As to `CCOC(=O)C1CCN(c2ncnc3c2oc2ccc(Br)cc23)CC1`, the inhibition was -3.28%.
For `CC1CC(C)CN(C(=O)CSc2ccsc2[N+](=O)[O-])C1` (stereo not drawn) the value was 1.9%.
`Cc1nc2ccc(NC(=S)N3CCC(C)CC3)cc2nc1C`: the inhibition is -19.9%.
For `CSc1ccc(CN(C)CC(=O)NCc2ccc(F)cc2)cc1` the value was -7.18%.
For the molecule `Fc1ccc2[nH]c3c(N4CCN(Cc5ccc6c(c5)OCO6)CC4)ncnc3c2c1`, the inhibition is 45.1% (active).
For the molecule `CCOC(=O)N1CCN(C(=O)CSc2nnc(-c3c[nH]c4ccccc34)n2CCOC)CC1`, the inhibition is 37.2% (active).
Then `CCCOC1CCCN(Cc2cn(C)nc2-c2ccccc2F)C1` (stereo not drawn), with -4.18%; and `CCc1ccc2c(c1)C(c1ccc([N+](=O)[O-])cc1)=NNC(c1ccccc1)=N2`, with 5.38%.
Take `Cc1cccc(OCCNC(=S)NC(=O)c2cccnc2)c1`: the inhibition was -6.17%.
Then `Cn1cccc1-c1nc2ccccc2n1C`, with -1.19%; and `Cc1cccc(C(=O)Nc2ccc3c(c2)C(=O)N(CC(C)C)C3=O)c1`, with -24.8%.
As to `C=CCn1c(CCc2ccc(OC(C)C)cc2)n[nH]c1=S`, the inhibition was -6.91%.
